Laboratory results as given in PubChem BioAssay (EPA / NIEHS).
Records with an inconclusive call do not appear. Some structures have more than one record in an assay (separate samples or runs), and their calls can disagree. The source made the active and inactive calls. The calls were made as follows, unless noted: active = hit-call score of the fitted dose curve at least 0.9, where 1 is the maximum; inactive = score below 0.9.

What was measured:
[1] = target: Paired box protein Pax-6 (Homo sapiens) (UniProt P26367); assay: ATG_Pax6_CIS: Attagene CIS-FACTORIAL HepG2 Assay for human Paired Box 6 (PAX6) (AID 2282956); details: HepG2 CIS-FACTORIAL PAX6 reporter transcription, RNA readout; actives raise or lower the signal
How it was run: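 DMSO-referenced bidirectional fits of reporter mRNA fluorescence; HepG2 with transient cis-promoter MRTUs, 24 h post-dose, RT-PCR plus capillary electrophoresis detection.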

[2] = ATG_PXRE_CIS: Attagene CIS-FACTORIAL HepG2 Assay for human Pregnane X Receptor Element (PXRE) (AID 2282957); details: HepG2 Attagene CIS-FACTORIAL PXRE reporter, mRNA; actives raise or lower the signal
How it was run: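 Endogenous transcription factor activity in HepG2 was gauged through induction of reporter mRNA driven by a cis-regulating promoter element, sampled 24 h post-treatment. Activity was fitted in both directions against DMSO negative control.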

[3] = ATG_PPRE_CIS: Attagene CIS-FACTORIAL HepG2 Assay for human Peroxisome Proliferator-activated Response Element (PPRE) (AID 2282958); details: HepG2 PPRE cis-element reporter, Attagene transcription factor profiling; actives raise or lower the signal
How it was run: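 Measured endpoint: PPRE-controlled reporter mRNA, detected by RT-PCR and capillary electrophoresis fluorescence, from transiently transfected HepG2 cells 24 h after dosing. Curves fitted in both directions using DMSO baseline.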

[4] = ATG_Sox_CIS: Attagene CIS-FACTORIAL HepG2 Assay for human SRY-box transcription factor (SOX) (AID 2282960); details: HepG2 Attagene cis-factorial SOX reporter, mRNA; actives raise or lower the signal
How it was run: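 Gain- or loss-of-signal endpoint, fitted bidirectionally with DMSO as negative control. Based on reporter mRNA from transfected HepG2 cells harvested 24 h post-treatment and quantified via RT-PCR and capillary electrophoresis.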

[5] = target: Transcription factor Sp1 (Homo sapiens) (UniProt P08047); assay: ATG_Sp1_CIS: Attagene CIS-FACTORIAL HepG2 Assay for human Specificity Protein 1 (Sp1) (AID 2282961); details: HepG2 Sp1 cis-reporter transcription, actives raise or lower the signal
How it was run: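 Endpoint reflects endogenous Sp1 transcriptional activity, not an exogenous fusion protein: HepG2 cells with transfected cis-regulated reporters, 24 h dosing, RT-PCR/capillary electrophoresis mRNA read-out, DMSO-normalised bidirectional fit.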

[6] = ATG_SREBP_CIS: Attagene CIS-FACTORIAL HepG2 Assay for human Sterol Regulatory Element Binding (SREBP) (AID 2282962); details: HepG2 Attagene cis-factorial SREBP reporter, mRNA; actives raise or lower the signal
How it was run: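 In this cis-format assay, HepG2 liver cells express reporters controlled by promoter elements responsive to native transcription factors. Exposure lasts 24 h; reporter mRNA fluorescence from capillary electrophoresis gives the signal, fitted bidirectionally against DMSO.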

[7] = target: Signal transducer and activator of transcription 3 (Homo sapiens) (UniProt P40763); assay: ATG_STAT3_CIS: Attagene CIS-FACTORIAL HepG2 Assay for human Signal Transducer and Activator of Transcription 3 (STAT3) (AID 2282963); details: HepG2, Attagene cis-factorial STAT3 reporter transcription; actives raise or lower the signal
How it was run: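 Fluorescence intensity of 6-FAM-labelled reporter fragments, separated by capillary electrophoresis after RT-PCR, gave the signal. Cells were HepG2 transfected with cis-element reporter units and treated 24 h; fitting was bidirectional relative to DMSO.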

[8] = ATG_TA_CIS: Attagene CIS-FACTORIAL HepG2 Assay for human TA Basal Promoter (AID 2282964); details: HepG2 Attagene CIS-factorial TA basal promoter reporter; actives raise or lower the signal
How it was run: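 Steps: transfect HepG2 with MRTUs; dose 24 h; isolate RNA, DNase-treat, reverse-transcribe; PCR and FAM-label reporter cDNA; digest with HpaI 2h at 37 C; run capillary electrophoresis. Activity fitted both directions against DMSO.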

[9] = ATG_TCF_b_cat_CIS: Attagene CIS-FACTORIAL HepG2 Assay for human T-Cell-Factor with beta-catenin (TCF/b-cat) (AID 2282965); details: HepG2 TCF/beta-catenin cis-reporter transcription, actives raise or lower the signal
How it was run: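 Cells of the HepG2 line carry transiently transfected reporter units whose promoters respond to endogenous factors. Twenty-four hours post-dosing, reporter mRNA induction is measured by fluorescent RT-PCR and capillary electrophoresis, with DMSO as baseline.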

[10] = ATG_TAL_CIS: Attagene CIS-FACTORIAL HepG2 Assay for human TAL Basal Promoter (AID 2282966); details: HepG2 Attagene cis-factorial TAL promoter reporter; actives raise or lower the signal;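 also: background control endpoint measuring basal TAL promoter reporter mRNA not a specific factor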
How it was run: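 Endogenous transcription-factor activity is sensed in HepG2 cells through transfected cis-promoter reporter constructs. After 24 h dosing, reporter transcripts are quantified by RT-PCR and capillary electrophoresis. Gain or loss of signal is fitted relative to DMSO.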

[11] = ATG_TGFb_CIS: Attagene CIS-FACTORIAL HepG2 Assay for human Transforming Growth Factor (TGF) (AID 2282967); details: HepG2 Attagene CIS TGFb reporter, mRNA transcription; actives raise or lower the signal
How it was run: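 Cells were dosed for 24 hours, after which total RNA was reverse-transcribed and reporter sequences amplified, labeled and sized by capillary electrophoresis. Activity was fitted in both directions against DMSO.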

[12] = ATG_VDRE_CIS: Attagene CIS-FACTORIAL HepG2 Assay for human Vitamin D Receptor Element (VDRE) (AID 2282968); details: HepG2 VDRE cis-reporter transcription, actives raise or lower the signal
How it was run: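 Compounds were applied for 24 h to HepG2 cells transfected with promoter-regulated reporter units. Total RNA was reverse-transcribed, and reporter amplicons were fluorescently labelled and sized by capillary electrophoresis.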

[13] = target: Steroid hormone receptor ERR1 (Homo sapiens) (UniProt P11474); assay: ATG_ERRa_TRANS: Attagene TRANS-FACTORIAL HepG2 Assay for human Estrogen-Related Receptor alpha (ERRa) (AID 2282971; active = hit-call score of the fitted dose curve at least 0.9, where 1 is the maximum); details: HepG2 Attagene TRANS reporter, ERRa transactivation
How it was run: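 HepG2 cells were transiently transfected with multiple GAL4-UAS reporter units, then dosed with compound for 24 h. Total RNA was reverse-transcribed, reporter cDNA PCR-amplified and fluorescently labelled, and fragments resolved by capillary electrophoresis; induction was compared with DMSO.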

[14] = target: X-box-binding protein 1 (Homo sapiens) (UniProt P17861); assay: ATG_Xbp1_CIS: Attagene CIS-FACTORIAL HepG2 Assay for human X-box Binding Protein 1 (XBP1) (AID 2282972); details: HepG2 XBP1 cis-element reporter, Attagene multiplex; actives raise or lower the signal
How it was run: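 Changes in reporter transcript abundance, read by RT-PCR and capillary electrophoresis, reflect endogenous transcription factor activity. Transfected HepG2 cells received compound for 24 hours; DMSO defined baseline for bidirectional analysis.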

[15] = ATG_M_19_TRANS: Attagene TRANS-FACTORIAL HepG2 Assay for M19 Transcription Factor (Internal Marker) (AID 2282974; active = hit-call score of the fitted dose curve at least 0.9, where 1 is the maximum); details: HepG2 Attagene TRANS-FACTORIAL M19 internal marker reporter
How it was run: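 Using RT-PCR and capillary electrophoresis, reporter mRNA from transiently transfected human HepG2 cells was quantified following 24 h exposure; activity was fitted in the positive direction against DMSO.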

[16] = ATG_PBREM_CIS: Attagene CIS-FACTORIAL HepG2 Assay for human Phenobarbital-responsive Enhancer Module (PBREM) (AID 2282955); details: HepG2 PBREM cis-reporter, Attagene multiplexed transcription; actives raise or lower the signal
How it was run: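 Transfected liver-derived HepG2 cells exposed 24 h; PBREM reporter transcript quantified via RT-PCR and capillary electrophoresis, with activity in either direction referenced to DMSO.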

[17] = ATG_RORE_CIS: Attagene CIS-FACTORIAL HepG2 Assay for human RAR-related Orphan Receptor Element (RORE) (AID 2282959); details: HepG2 Attagene cis-factorial RORE reporter, mRNA; actives raise or lower the signal
How it was run: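 Transiently transfected HepG2 reporter cells were treated 24 h. Reporter transcripts were detected by RT-PCR and capillary electrophoresis, with bidirectional fitting against DMSO.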

[18] = target: Nuclear receptor subfamily 1 group I member 3 (Homo sapiens) (UniProt Q14994); assay: ATG_CAR_TRANS: Attagene TRANS-FACTORIAL HepG2 Assay for human Constitutive Androstane Receptor (CAR) (AID 2282969; active = hit-call score of the fitted dose curve at least 0.9, where 1 is the maximum;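 also: activators raise reporter mRNA above DMSO so AC50 marks induction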); details: HepG2 Attagene TRANS-FACTORIAL CAR reporter
How it was run: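 Transiently transfected HepG2, multiplex TRANS reporters (CAR-Gal4 chimera driving GAL4-UAS reporter). 24 h dosing. Readout: reporter transcript by RT-PCR + capillary electrophoresis, fluorescence intensity; positive direction vs DMSO.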

[19] = target: Estrogen receptor (Homo sapiens) (UniProt P03372); assay: ATG_ERa_TRANS: Attagene TRANS-FACTORIAL HepG2 Assay for human Estrogen Receptor alpha (ERa) (AID 2282970; active = hit-call score of the fitted dose curve at least 0.9, where 1 is the maximum); details: HepG2 Attagene TRANS ERa GAL4 reporter, mRNA
How it was run: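 Transfected HepG2 cells carrying GAL4-UAS-driven reporter units were dosed for 24 hours. Total RNA was reverse-transcribed, reporter sequences PCR-amplified, FAM-labelled, HpaI-digested and resolved by capillary electrophoresis. Increases over DMSO control defined activity.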

[20] = ATG_Hpa5_TRANS: Attagene TRANS-FACTORIAL HepG2 Assay for human GAL4-Hpa5 Hepatocyte Transcription Factor Basal Promoter (AID 2282975; active = hit-call score of the fitted dose curve at least 0.9, where 1 is the maximum;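 also: hits are increases in reporter mRNA over DMSO baseline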); details: HepG2 Attagene GAL4-Hpa5 transcription reporter
How it was run: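 Gain-of-signal versus DMSO is fitted for reporter mRNA quantified by RT-PCR and capillary electrophoresis after 24 h exposure. This endpoint is an internal background marker in transiently transfected HepG2 cells carrying GAL4-UAS reporter units.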

Measured: AC50

Nuclear receptor subfamily 1 group I member 3 (Homo sapiens), sequence (Q14994 whole entry, looked up, the tested form may be a part): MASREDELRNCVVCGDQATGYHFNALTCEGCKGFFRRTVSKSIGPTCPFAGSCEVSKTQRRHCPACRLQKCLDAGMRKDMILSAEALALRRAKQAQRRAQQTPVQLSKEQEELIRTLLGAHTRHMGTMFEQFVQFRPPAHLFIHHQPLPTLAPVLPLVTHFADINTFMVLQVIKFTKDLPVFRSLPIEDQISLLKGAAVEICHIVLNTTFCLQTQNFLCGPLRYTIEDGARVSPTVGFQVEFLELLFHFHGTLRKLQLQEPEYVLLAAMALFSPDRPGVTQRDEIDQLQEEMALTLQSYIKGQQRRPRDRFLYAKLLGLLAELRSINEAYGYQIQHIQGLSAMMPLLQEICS
Signal transducer and activator of transcription 3 (Homo sapiens), sequence (P40763 whole entry, looked up, the tested form may be a part): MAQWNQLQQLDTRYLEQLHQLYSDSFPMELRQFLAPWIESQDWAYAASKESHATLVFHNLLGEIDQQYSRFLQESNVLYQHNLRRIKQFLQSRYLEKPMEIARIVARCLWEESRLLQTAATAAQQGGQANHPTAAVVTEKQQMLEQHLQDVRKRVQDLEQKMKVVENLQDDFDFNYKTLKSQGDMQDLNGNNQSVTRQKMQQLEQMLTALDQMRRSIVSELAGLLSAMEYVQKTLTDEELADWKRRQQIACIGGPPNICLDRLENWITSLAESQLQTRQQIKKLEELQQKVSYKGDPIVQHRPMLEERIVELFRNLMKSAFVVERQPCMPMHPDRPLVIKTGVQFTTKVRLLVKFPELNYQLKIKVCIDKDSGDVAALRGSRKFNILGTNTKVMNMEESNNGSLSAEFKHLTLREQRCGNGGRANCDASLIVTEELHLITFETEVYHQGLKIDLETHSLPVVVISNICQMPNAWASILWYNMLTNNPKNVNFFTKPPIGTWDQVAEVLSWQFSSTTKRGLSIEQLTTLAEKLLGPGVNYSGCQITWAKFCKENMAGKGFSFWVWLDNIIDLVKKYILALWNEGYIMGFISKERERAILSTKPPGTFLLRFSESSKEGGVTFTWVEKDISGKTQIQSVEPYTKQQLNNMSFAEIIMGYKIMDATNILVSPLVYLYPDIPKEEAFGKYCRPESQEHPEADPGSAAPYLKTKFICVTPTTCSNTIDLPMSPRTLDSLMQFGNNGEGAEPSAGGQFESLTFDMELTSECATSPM
Transcription factor Sp1 (Homo sapiens), sequence (P08047 whole entry, looked up, the tested form may be a part): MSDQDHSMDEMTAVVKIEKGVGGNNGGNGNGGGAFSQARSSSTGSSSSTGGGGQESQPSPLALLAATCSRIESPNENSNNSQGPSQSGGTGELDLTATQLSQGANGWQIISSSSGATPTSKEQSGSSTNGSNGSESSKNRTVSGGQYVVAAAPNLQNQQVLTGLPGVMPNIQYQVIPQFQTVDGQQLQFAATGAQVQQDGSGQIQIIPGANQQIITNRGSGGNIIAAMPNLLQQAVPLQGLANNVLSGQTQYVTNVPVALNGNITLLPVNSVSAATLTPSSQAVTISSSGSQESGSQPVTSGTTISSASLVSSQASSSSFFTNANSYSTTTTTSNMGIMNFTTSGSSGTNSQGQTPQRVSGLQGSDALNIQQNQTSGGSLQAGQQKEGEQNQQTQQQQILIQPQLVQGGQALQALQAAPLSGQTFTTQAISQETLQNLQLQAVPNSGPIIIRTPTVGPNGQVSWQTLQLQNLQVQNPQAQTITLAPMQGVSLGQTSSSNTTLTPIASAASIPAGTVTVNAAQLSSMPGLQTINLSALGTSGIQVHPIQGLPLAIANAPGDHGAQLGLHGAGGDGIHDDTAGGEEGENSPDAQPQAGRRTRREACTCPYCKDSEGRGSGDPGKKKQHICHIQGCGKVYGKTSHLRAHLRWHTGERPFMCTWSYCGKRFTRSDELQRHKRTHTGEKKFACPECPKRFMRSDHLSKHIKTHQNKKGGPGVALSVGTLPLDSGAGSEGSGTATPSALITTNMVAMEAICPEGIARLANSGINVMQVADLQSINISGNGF
Steroid hormone receptor ERR1 (Homo sapiens), sequence (P11474 whole entry, looked up, the tested form may be a part): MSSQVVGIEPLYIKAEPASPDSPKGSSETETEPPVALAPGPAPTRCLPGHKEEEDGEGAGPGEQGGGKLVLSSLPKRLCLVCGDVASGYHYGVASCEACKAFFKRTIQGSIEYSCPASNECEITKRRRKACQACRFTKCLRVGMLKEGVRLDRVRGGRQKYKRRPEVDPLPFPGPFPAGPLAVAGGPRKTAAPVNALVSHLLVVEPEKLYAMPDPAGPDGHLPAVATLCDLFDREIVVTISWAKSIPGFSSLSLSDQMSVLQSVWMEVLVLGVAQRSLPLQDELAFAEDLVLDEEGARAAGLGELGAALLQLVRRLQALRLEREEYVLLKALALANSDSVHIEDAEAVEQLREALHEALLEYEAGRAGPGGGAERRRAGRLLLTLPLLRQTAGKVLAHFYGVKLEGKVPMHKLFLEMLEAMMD
X-box-binding protein 1 (Homo sapiens), sequence (P17861 whole entry, looked up): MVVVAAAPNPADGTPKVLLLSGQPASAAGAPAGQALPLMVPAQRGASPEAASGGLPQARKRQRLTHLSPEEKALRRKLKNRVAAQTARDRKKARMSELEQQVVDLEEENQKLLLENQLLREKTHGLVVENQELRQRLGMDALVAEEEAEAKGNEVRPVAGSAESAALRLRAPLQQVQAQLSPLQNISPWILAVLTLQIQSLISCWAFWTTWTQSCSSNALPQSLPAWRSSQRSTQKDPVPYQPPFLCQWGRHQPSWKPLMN
Paired box protein Pax-6 (Homo sapiens), sequence (P26367 whole entry, looked up): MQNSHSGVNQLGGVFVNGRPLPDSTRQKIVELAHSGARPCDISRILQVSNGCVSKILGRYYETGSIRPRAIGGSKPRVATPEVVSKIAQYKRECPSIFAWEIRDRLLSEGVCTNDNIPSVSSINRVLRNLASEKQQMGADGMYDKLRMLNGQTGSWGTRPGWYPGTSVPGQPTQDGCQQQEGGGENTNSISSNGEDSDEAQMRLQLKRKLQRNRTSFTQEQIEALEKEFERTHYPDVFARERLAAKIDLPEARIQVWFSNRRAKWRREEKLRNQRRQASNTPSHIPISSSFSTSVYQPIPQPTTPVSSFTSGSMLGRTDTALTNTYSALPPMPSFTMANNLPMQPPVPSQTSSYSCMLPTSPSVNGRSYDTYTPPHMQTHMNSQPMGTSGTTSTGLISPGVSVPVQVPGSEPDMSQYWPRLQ
Estrogen receptor (Homo sapiens), sequence (P03372 whole entry, looked up, the tested form may be a part): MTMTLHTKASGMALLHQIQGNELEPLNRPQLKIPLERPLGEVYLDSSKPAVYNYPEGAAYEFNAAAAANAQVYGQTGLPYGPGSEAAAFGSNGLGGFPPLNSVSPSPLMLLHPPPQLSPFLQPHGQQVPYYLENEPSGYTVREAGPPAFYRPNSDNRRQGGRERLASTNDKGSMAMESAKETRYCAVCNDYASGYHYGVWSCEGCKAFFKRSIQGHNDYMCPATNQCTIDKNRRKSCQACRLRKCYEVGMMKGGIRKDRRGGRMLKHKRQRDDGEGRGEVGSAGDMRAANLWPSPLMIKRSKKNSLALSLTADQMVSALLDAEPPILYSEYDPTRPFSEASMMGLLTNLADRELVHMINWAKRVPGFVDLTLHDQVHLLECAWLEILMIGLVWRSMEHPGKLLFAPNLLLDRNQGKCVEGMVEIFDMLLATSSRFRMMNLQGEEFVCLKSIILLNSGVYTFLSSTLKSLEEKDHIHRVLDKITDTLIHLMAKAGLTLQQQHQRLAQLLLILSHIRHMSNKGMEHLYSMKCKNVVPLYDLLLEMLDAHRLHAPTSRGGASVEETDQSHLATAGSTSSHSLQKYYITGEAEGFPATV

CC(=O)[C@H]1CC[C@H]2[C@@H]3CCC4=CC(=O)CC[C@]4(C)[C@H]3CC[C@]12C
active: [1] 24.6 µM | [2] 4.83 µM [middle of 4 runs] | [6] 33.4 µM [middle of 4 runs] | [7] 180 µM | [10] 177 µM | [12] 26.5 µM [middle of 4 runs]
inactive: [1] | [3] | [4] | [5] | [7] | [8] | [9] | [10] | [11] | [13] | [14] | [15]

CC1(C)C(C=C(Cl)Cl)C1C(=O)OCc1cccc(Oc2ccccc2)c1 (centres undefined)
active: [2] 7.62 µM | [12] 10 µM | [19] 25.9 µM
not listed: [3] | [13] | [20]
inactive: all other assays above

CSC(=O)c1cccc2nnsc12
active: [2] 49.4 µM
not listed: [13] | [18] | [19] | [20]
inactive: all other assays above

CCCCCOC(=O)COc1cc(N2C(=O)C3=C(CCCC3)C2=O)c(F)cc1Cl
active: [2] 10.2 µM | [9] 26.6 µM
not listed: [3] | [13] | [16] | [18]
inactive: all other assays above

CC(C)(C)[C@@H](O)[C@@H](Cc1ccc(Cl)cc1)n1cncn1
active: [2] 13.5 µM | [12] 14 µM
not listed: [13] | [15] | [16] | [18] | [19] | [20]
inactive: all other assays above

CCNc1nc(N)nc(Cl)n1
not listed: [3] | [15] | [17] | [19]
inactive: all other assays above

CCOC(=O)[C@H](C)Oc1ccc(Oc2nc3ccc(Cl)cc3o2)cc1
active: [3] 50 µM
not listed: [13] | [17] | [19]
inactive: all other assays above
